# Screens (PubChem)
# UHRF1 MBD2 ctr: UHRF1 methyl-DNA binding inhibition | Q96T88 | UHRF1 binding to methylated oligo, TR-FRET | inhibition, % at 4.4 µM | hit rate 0.75% among 370,000; in the data active = inhibition above about 21%;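 note: UHRF1 SRA domain binding a hemimethylated CpG hairpin DNA probe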
# Neddylation inh: cullin neddylation inhibition; TR-FRET cullin neddylation, biochemical; calls only at 25 µM; hit rate 0.58% among 360,000; AID 651699; in the data active = inhibition above about 36%
# Target sequence (P61081 whole entry, looked up): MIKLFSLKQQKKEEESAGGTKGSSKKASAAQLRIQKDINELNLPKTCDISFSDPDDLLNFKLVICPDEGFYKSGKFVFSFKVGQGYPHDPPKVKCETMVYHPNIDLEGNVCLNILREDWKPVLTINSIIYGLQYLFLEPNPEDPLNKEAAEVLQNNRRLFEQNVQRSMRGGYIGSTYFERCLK
# Target sequence (Q13564 whole entry, looked up): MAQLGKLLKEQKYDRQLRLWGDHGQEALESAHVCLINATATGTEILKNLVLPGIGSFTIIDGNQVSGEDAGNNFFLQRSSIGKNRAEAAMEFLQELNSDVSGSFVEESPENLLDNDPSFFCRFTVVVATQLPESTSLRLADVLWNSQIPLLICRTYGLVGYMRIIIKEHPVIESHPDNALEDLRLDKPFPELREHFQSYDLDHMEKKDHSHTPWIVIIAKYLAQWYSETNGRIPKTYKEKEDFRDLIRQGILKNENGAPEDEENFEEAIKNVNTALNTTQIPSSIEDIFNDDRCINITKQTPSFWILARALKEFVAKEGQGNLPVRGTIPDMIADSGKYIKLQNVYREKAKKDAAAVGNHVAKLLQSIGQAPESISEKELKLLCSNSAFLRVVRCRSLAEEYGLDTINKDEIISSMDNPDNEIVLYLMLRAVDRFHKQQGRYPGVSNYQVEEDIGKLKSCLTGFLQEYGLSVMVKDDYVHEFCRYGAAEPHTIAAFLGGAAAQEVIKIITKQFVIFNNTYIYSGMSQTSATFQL
# UBC13 polyUb: human UBC13 polyubiquitination inhibition | UBC13 polyubiquitin chain formation, TR-FRET | inhibition, % at 20 µM | hit rate 0.47% among 330,000 | AID 485273; in the data active = inhibition above about 45%, passing the limit was not always enough
# MBD2 inh: inhibitors of human MBD2 binding to methylated oligonucleotide; Q9UBB5; inhibition, % at 4.4 µM; TR-FRET; hit rate 0.31% among 370,000; in the data active = inhibition above about 13%
# Numbers stand for hits; – = inactive; · = no result shown; + = active, no number. An excerpt weighted towards active compounds, which were near 1.8% of everything screened.
SMILES,UHRF1 MBD2 ctr,Neddylation inh,UBC13 polyUb,MBD2 inh
CCOc1ccc(-c2nc3c(s2)CCc2onc(-c4ccc(OC)cc4)c2-3)cc1,–,–,–,–
O=S(=O)(N/N=C/c1ccc(N2CCOCC2)cc1)c1ccccc1,–,–,–,–
COC(=O)CC1NCCc2cc(OC)c(OC)cc21 (centres undefined),33,–,–,–
Cc1ccc(Cc2c(-c3ccco3)nc3ccc(C)cn23)cc1,24.3,–,·,–
CC1CCCCN1S(=O)(=O)c1ccc(S(=O)(=O)N2CCN(c3ccccc3)CC2)cc1 (centres undefined),–,–,–,–
O=C(CC1C(=O)NCCN1C/C=C/c1ccccc1)NCCc1ccncc1 (centres undefined),23.3,–,–,–
O=C(Nc1ccc(-c2nc3ncccc3o2)cc1)c1ccc([N+](=O)[O-])o1,40,–,–,–
COc1cc(/C=N/NC(=O)c2cc(C3CC3)[nH]n2)ccc1O,–,–,–,–
O=C1Nc2ccccc2Nc2ccccc21,23.1,–,–,–
CN(CC(=O)Nc1c(Cl)cccc1Cl)C(=O)c1cccc(-n2cccc2)c1,22.8,–,–,–
CN(C)CCNC(=O)c1ccccc1-c1ccccc1,–,–,–,–
C=CCCC1CN(CC=C)S(=O)(=O)c2c(F)cccc2O1 (centres undefined),22.1,·,·,–
Cc1cccc(N=Cc2cc(Br)cc(Cl)c2O)c1,–,–,–,–
CCN1C(=O)c2cccc3c(S(=O)(=O)Nc4ncccc4C)ccc1c23,–,+,–,–
CCCCCCCCc1nc(SC(C)C(=O)O)n[nH]1 (centres undefined),–,–,–,–
Cc1c2c(=O)n(-c3nc4ccccc4s3)nc-2cc(O)n1Cc1ccccc1,·,+,·,·
COc1cc(C(=O)NCc2cn3ccccc3n2)cc(OC)c1OC,–,–,–,–
Nc1ccc(C#Cc2ccc3c(=O)c4ccccc4oc3c2)cc1,23.1,–,–,–
COC(=O)c1sccc1NC(=O)Nc1ccccc1F,23.1,–,–,–
O=C1C=CC(=O)c2c(O)c(CO)c(CO)c(O)c21,86.8,–,·,57.3
COc1ccccc1CN(C)C(=O)c1ccc(S(=O)(=O)NCc2ccco2)cc1,–,–,–,–
CCCOc1ccc(C(=O)NNC(=S)NC(=O)c2ccco2)cc1,–,+,–,–
Cc1ccccc1Nc1nc(-c2sc(NC(=O)c3ccccc3)nc2C)cs1,·,·,93,·
CCOC1=C2CN(S(=O)(=O)c3ccc(C)cc3)[C@H](c3ccccc3)C[C@@H]2N(S(C)(=O)=O)[C@H](c2ccccc2)C1,27.7,–,·,–
COC(=O)c1ccc2nc(C(C)(C)C)c(Cc3ccc(OC)cc3C)n2c1,22,–,·,–
SMILES,UHRF1 MBD2 ctr,Neddylation inh,UBC13 polyUb,MBD2 inh
CCOC(=O)C1(CC/C(C)=N\NC(N)=O)CC(C)OC1=O (centres undefined),20.9,–,–,–
CCCCN1C(=N)N([C@@H](C)CN2CCC[C@H]2CN2C(N)=NC[C@@H]2Cc2ccccc2)C[C@H]1[C@H](C)CC,–,–,–,–
COc1cccc(C(=O)NC2CCN(CC(=O)Nc3c(C)cc(C)cc3C)CC2)c1,·,·,–,·
Cc1ccc(S(=O)(=O)Nc2cncnc2NS(=O)(=O)c2ccc(C)cc2)cc1,42.4,–,·,–
CC(=O)c1ccc(-c2ccc(C(=O)N3CCN(c4ccc(F)cc4)CC3)o2)cc1,–,–,–,–
COCc1nnc(SCC(=O)NC(C)c2ccccc2)n1-c1ccccc1 (centres undefined),–,–,–,–
Cn1cc(S(=O)(=O)NCCc2ccccc2)c(=O)n(C)c1=O,–,–,–,–
O=C(NC(=O)c1ccc(F)cc1)Nc1nc(-c2cccs2)cc(C(F)(F)F)n1,–,–,–,–
CN1OC[C@@H]2CN(C(=O)CCc3ccccc3)[C@H](c3ccccc3Br)C[C@@H]21,77.0,–,·,–
CC1CCN(C(=O)Cn2ncc3c([nH]c4ccccc43)c2=O)CC1,–,–,–,–
N#Cc1cccc(NC(=O)CSc2sc3c(O)cc(=O)[nH]c3c2C#N)c1,–,–,–,–
COc1ccc(Cc2c(C(C)(C)C)nc3ccc(Br)cn23)c(C)c1,–,–,·,–
CN1Cc2sc(NC(=S)NC(=O)c3ccccc3)c(C#N)c2CC1(C)C,29.4,·,–,20.8
CC(C)CNS(=O)(=O)c1cc(C(=O)O)c(Cl)cc1Cl,–,–,–,–
Cc1ccc2nc(-c3ccco3)c(Cc3ccsc3)n2c1,22.9,·,·,–
COc1ccc(C(C)=O)cc1COC(=O)c1ccc2c(c1)OCCO2,–,–,–,–
CCCCCC(=O)N1CC2(C)CN(C(=O)CCCCC)CC(C)(C1)C2=O,23.0,–,–,15.5
CC(C)(C)c1ccc(C(=O)CSc2nc3ccccc3c(=O)[nH]2)cc1,–,–,–,–
COc1cc(C(=O)NNC(=O)c2ccc(NC(=O)C(C)(C)C)cc2)cc(OC)c1OC,32,–,–,–
Fc1cccc(Cc2c(C3CCCCC3)nc3c4ccccc4ccn23)c1,24.9,–,·,–
CCOc1ccc(N)cc1OC,–,–,–,–
CC(=O)c1ccc2noc(-c3ccccc3)c2c1,–,–,–,–
CC1Oc2ccccc2C=C1/C=N/NC(=O)c1ccccc1 (centres undefined),–,·,–,–
NS(=O)(=O)c1cc(C(=O)NC2CCSc3ccccc32)ccc1Cl (centres undefined),102.3,–,–,96.4
COC(=O)c1cnc(N)s1,23,–,·,–
SMILES,UHRF1 MBD2 ctr,Neddylation inh,UBC13 polyUb,MBD2 inh
COc1cc(C(C)=O)ccc1OCc1cn(CC(=O)c2ccc(O)cc2)nn1,21,–,·,–
CC(=O)C1C(c2ccc(C)cc2)c2c(n[nH]c2C)CC1(C)O (centres undefined),22.8,–,–,–
CCC1CCCCN1CCCNC(=O)c1c(O)nc2cc(C)ccn2c1=O (centres undefined),–,–,–,–
Nc1nc(N)c2cc(CNc3ccc(Cl)c(Cl)c3)ccc2n1,21.6,–,·,–
Oc1cccc(/C=N/NC(=S)NCCN2CCOCC2)c1O,29.9,–,–,–
Nc1c(Cl)ncnc1N/N=C/c1ccc(O)cc1,–,–,–,–
O=C(CSCCc1ccccn1)Nc1ccccn1,–,–,–,–
CN(CC(=O)Nc1cccc(F)c1)C(=O)c1cccc(S(=O)(=O)N2CCN(c3ccc(F)cc3)CC2)c1,–,–,·,–
CC1OC23CCCCC2C(C#N)(C(=N)O3)C1(C#N)C#N (centres undefined),–,–,–,–
Cc1ccc(Cc2c(C3CCCCC3)nc3ccc(Br)cn23)cc1,–,–,·,–
CCOC(=O)c1oc2ccccc2c1NC(=O)C(C)(C)C,52.3,–,–,–
CNC(=O)Cn1ncc2c(C)n(Cc3ccc(C)cc3)c(C)c2c1=O,–,–,–,–
Cc1ccc(NC(=O)CN2C(=O)N/C(=C/c3ccco3)C2=O)cc1,34.1,–,–,–
COC(=O)c1ccc(CNC(=O)c2coc3ccccc3c2=O)cc1,–,–,–,–
CC(C)n1cc(/C=N/Nc2ccc(C(=O)O)cc2)c2ccccc21,–,+,–,–
O=C(CSc1nnc(-c2ccccc2F)n1-c1ccccc1)c1ccc2ccccc2c1,–,·,·,–
N#Cc1ccc(OCC(=O)OCCCOC(=O)COc2ccc(C#N)cc2)cc1,–,–,–,–
COc1ccc(-c2noc(CCCC(=O)N3CCOCC3)n2)cc1,–,–,–,–
COc1ccc(S(N)(=O)=O)cc1C(=O)OCC(=O)Nc1ncc(Cl)c(C)c1Cl,–,–,–,–
